According to PubChem BioAssay AID485313 (National Center for Advancing Translational Sciences (NCATS), 2010):
Out of some 320,000 compounds screened, about 7,600 (2.4%) were called active. Not shown: some 3% with an inconclusive outcome. The entries come from a sample that favours actives as a whole. A number with no mark means an inactive call. Calls follow the shape of the dose curve; as a rule, active = well fitted activation curve with a large enough effect; inconclusive = small, poorly fitted or top-dose-only effect; inactive = no such curve, though single readings can be large or run the other way.
Potency is read from the fitted curve at half-maximal effect.

Experiment: qHTS Assay for NPC1 Promoter Activators; also: nearly all actives have a fitted effect of over 60% in size; as to activation: % of control where 0% means no effect
Conditions: Huh7 NPC1 promoter luciferase reporter, 24 h; series mostly up to 9.22 µM; activation: at the top concentration
How it was run: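 Luciferase expression driven by the NPC1 promoter was measured in stably transfected Huh7 cells after a 24 h compound incubation, using a luciferase reagent and a luminescence read.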
For `CC(C)CN(C(=O)CSc1ncnc2sccc12)C1CCS(=O)(=O)C1` (stereo not given), the “activation” value was -2.91%.
With `O=C(Nc1nnc(C2CC2)s1)c1ccccn1` the Potency was 1.12 µM (active).
For `COc1ccc(C(=O)OC(C)C(=O)NC2CCCC2)cc1S(=O)(=O)N1CCOCC1` (stereo not given), the “activation” value was -1.48%.
With `CCOC(=O)N1CCC(NC(=O)CCc2ccccc2)CC1` the “activation” value was -2.93%.
In the case of `Cc1c(NS(=O)(=O)c2cc(C(=O)NCCc3ccc(F)cc3)cc(Cl)c2Cl)c(=O)n(-c2ccccc2)n1C`, the “activation” value is reported as -5.14%.
In the case of `Cc1c(C)c(C)c(S(=O)(=O)N2CCC3(CC2)OCCO3)c(C)c1C`, the “activation” value is reported as -1.45%.
For `COc1ccccc1C(=O)NC(=O)COC(=O)C1CC1`, the “activation” value was 2.15%.
With `COc1ccc(OC)c(-c2csc(-c3cccs3)n2)c1` the “activation” value was 9.23%.
In the case of `COCCn1c(C)cc(C(=O)COC(=O)CNC(=O)c2ccco2)c1C`, the “activation” value is reported as -2.34%.
In the case of `CC(=O)NCc1ccc(-c2csc(NC(=O)CCCc3nc4ccccc4c(=O)[nH]3)n2)cc1`, the “activation” value is reported as -1.72%.
With `CCCCOC(=O)Nc1nnc(CC(=O)NCc2ccccc2)s1` the “activation” value was -2.1%.
For `O=C(NCC1CCCO1)c1cc2c(s1)CCCC2` (stereo not given), the “activation” value was 12.7% [at 1.84 µM].
In the case of `CCSc1nnc(NC(=O)c2ccc(C)cc2)s1`, the Potency is reported as 1.12 µM (active).
With `Cc1ccc(C)c(NC(=O)C(c2ccccc2)N2CCN(CC(=O)NC3CC3)CC2)c1` (stereo not given) the “activation” value was -2.67%.
With `C=CCn1c(SCC(=O)NC(=O)Cc2ccccc2)nc2ccccc2c1=O` the “activation” value was 0.344%.
For `Cc1nc2cc(NC(=O)NC3CC3)ccc2n1C`, the “activation” value was 7.08%.
In the case of `CC1CCCC(NC(=O)c2cc(-c3ccncc3)nc3ccccc23)C1C` (stereo not given), the “activation” value is reported as 4.76%.
For `CN(C)CCN=c1cc(-c2ccccc2)oc2ccc(Cl)cc12`, the Potency was 2.82 µM (active).
In the case of `CCOc1ccc(N2C(=O)CSC2=NC#N)cc1`, the “activation” value is reported as -0.127%.
With `Cc1cccc(C)c1NC(=O)CSc1nc2c([nH]1)c(=O)n(C)c(=O)n2C` the “activation” value was -5.88%.
With `Cc1nc(-c2ccccc2)sc1C(=O)/C=C/N(C)C` the Potency was 2.82 µM (active).
In the case of `O=C(NNc1ncnc2c1cnn2-c1ccccc1)c1ccco1`, the “activation” value is reported as 1.26%.
For `O=C(CCNC(=O)c1ccccc1Cl)NCc1ccco1`, the “activation” value was -2.81%.
With `CCOc1ncccc1C(=O)Nc1ccc(S(=O)(=O)Nc2nc(C)cc(C)n2)cc1` the “activation” value was -0.0876%.
For `CNS(=O)(=O)c1ccc(C(=O)NCC(=O)NCCc2ccc3c(c2)OCCO3)cc1`, the “activation” value was 0.876%.
For `Cc1nc(N)sc1N=Nc1c(C)n(C)n(-c2ccccc2)c1=O`, the “activation” value was 0.337%.
In the case of `CC1CC1C(=O)OCC(=O)Nc1cccc(F)c1` (stereo not given), the “activation” value is reported as -0.27%.
For `COc1ccc(CSc2nnnn2-c2ccc(O)cc2)cc1F`, the “activation” value was -1.66%.
In the case of `Cc1ccccc1NC(=O)NNC(=O)OC(C)(C)C`, the “activation” value is reported as 0.144%.
In the case of `COc1ccc(-c2cn3ccc(C)cc3n2)cc1`, the Potency is reported as 0.112 µM (active).
With `O=C(C[n+]1cc(Br)cc2ccccc21)c1ccc(F)cc1` the “activation” value was -1.7%.
In the case of `CCOC(=O)N1CCN(Cc2nc(N)nc(Nc3ccc(C)cc3)n2)CC1`, the “activation” value is reported as -3.41%.
For `O=[N+]([O-])c1cc(Br)c(O)c(/C=N/Nc2nc3ccccc3s2)c1`, the “activation” value was -6.54%.
With `CC(C)C(=O)Nc1cccc(C(=O)Nc2ccc3c(c2)OCO3)c1` the Potency was 2.82 µM (active).
For `O=C(CCC(=O)c1ccccc1)NCc1cccc(C(F)(F)F)c1`, the “activation” value was -2.76%.
In the case of `O=C(NCCS(=O)(=O)NCc1ccc(F)cc1)c1ccccc1`, the “activation” value is reported as 2.14%.
For `O=C(CSc1nnc(-c2ccc([N+](=O)[O-])cc2)o1)Nc1ccccn1`, the Potency was 0.708 µM (active).
In the case of `Cc1cc(C(=O)OCC(=O)Nc2ccccc2Cl)c(C)o1`, the “activation” value is reported as -3.16%.
With `Cc1cccc(NC(=O)c2cccnc2Cl)n1` the “activation” value was -1.84%.
With `CC1CC(C)CN(C(=O)COC(=O)c2ccc3ncsc3c2)C1` (stereo not given) the “activation” value was -0.452%.
For `CC(C)Cn1c(N)c(C(=O)COC(=O)C2CCCN2C(=O)c2cccs2)c(=O)n(C)c1=O` (stereo not given), the “activation” value was -5.84%.
For `CC1CCCCC1NC(=O)NC(=O)COC(=O)C1=NN(c2ccccc2)C(=O)CC1` (stereo not given), the “activation” value was -3.42%.
In the case of `COc1ccc(/C=N/OCC(=O)N(Cc2ccccc2)c2ccccc2C(=O)O)cc1`, the “activation” value is reported as -3.19%.
With `CCC(=O)c1ccc(OCC(=O)N(CC)CC2COc3ccccc3O2)cc1` (stereo not given) the “activation” value was 2.33%.
With `CCN(CC)CCn1c2c(c(SCC(=O)Nc3nc4ccccc4s3)nc1=O)CCCC2` the “activation” value was 0.104%.
In the case of `CCN(CC)CCCNC(=S)N(CCO)Cc1cc2cc3c(cc2[nH]c1=O)OCO3`, the “activation” value is reported as -0.386%.
In the case of `Cn1ccnc1SCC(=O)Nc1ccc2c(c1)OCCO2`, the Potency is reported as 2.51 µM (active).
For `COc1ccc(NC(=O)CSc2nnc(C3CC3)n2C)cc1S(=O)(=O)N1CCCCC1`, the “activation” value was 5.26%.
In the case of `COc1ccccc1-c1cc(C(=O)N2CCCCC2)no1`, the Potency is reported as 3.55 µM (active).
For `Cc1cccc(C(=O)O)c1[N+](=O)[O-]`, the “activation” value was 1.58%.
In the case of `CC(=NCc1ccco1)C1=C(O)c2ccccc2C1=O`, the “activation” value is reported as 8.33%.
In the case of `CCCCN1C(=O)C(=O)N(CC(=O)Nc2cccc(C(C)=O)c2)C1=O`, the “activation” value is reported as -7.53%.
In the case of `Cc1c(C(C)CCCO)oc(=O)c2c1Oc1c(C)c(C(C)C[C@@H](C)O)oc(=O)c1C2` (stereo not given in full), the “activation” value is reported as 1.57%.
In the case of `O=C(Nc1ccc(C2CC2(Cl)Cl)cc1)c1cccc([N+](=O)[O-])c1` (stereo not given), the Potency is reported as 2 µM (active).
For `O=C(Nc1ccccn1)C1CCN(S(=O)(=O)c2ccc3c(c2)OCCO3)CC1`, the “activation” value was 14.3%.
For `Cc1ccc(NC(=O)NC(=O)c2ccccc2)cc1F`, the Potency was 0.562 µM (active).
In the case of `COc1ccc(CCNC(=O)COC(=O)C2CC2C)cc1` (stereo not given), the “activation” value is reported as -0.82%.
In the case of `COc1ccc(C(=O)/C=C/c2ccc(OC3CSC3)cc2)cc1`, the “activation” value is reported as -2.72%.
For `CCOC(=O)N1CCC(NC(=O)c2cnn3ccccc23)CC1`, the “activation” value was -0.0909%.
In the case of `COc1ccc(S(=O)(=O)N2CCC(C(=O)N3CCCC3)CC2)cc1C`, the “activation” value is reported as -2.33%.
In the case of `O=C(Nc1ccccc1)c1ccco1`, the “activation” value is reported as 23%.
In the case of `CC(=O)C1(C)N(O)C(C)(C)C(c2cccs2)=[N+]1[O-]` (stereo not given), the Potency is reported as 0.1 µM (active).
With `O=C(O)c1ccccc1C(=O)Nc1nc(-c2ccccc2)cs1` the “activation” value was 10.8%.
For `O=C(Cn1cnc2c(cnn2-c2ccccc2)c1=O)NCc1ccccc1`, the “activation” value was 0.0668%.
With `CC(C)(C)n1ncc2c(=O)n(Cc3c(Cl)cccc3Br)cnc21` the “activation” value was -3.61%.
With `CC1CN/C(=C\C(=O)c2ccc(Br)cc2)C(=O)N1` (stereo not given) the Potency was 0.891 µM (active).
For `Cc1nc(Cl)cc(N/N=C/c2ccccc2)n1`, the “activation” value was 10.4%.
In the case of `COc1cccc(NC(=O)CN(C)CC(=O)c2c(N)n(Cc3ccccc3)c(=O)n(C)c2=O)c1`, the “activation” value is reported as -2.46%.
In the case of `CC(=O)Nc1ccc(S(=O)(=O)N2CCn3cccc3C2C)cc1` (stereo not given), the “activation” value is reported as 13.9%.
With `Clc1ccc2nc(CSc3ccccc3)cn2c1` the Potency was 0.501 µM (active).
